hgDAF-12 ag: hgDAF-12 agonism, primary luciferase screen; HEK293 GAL4-hgDAF12 UAS-luciferase reporter, agonist luminescence; normalized to butyrate control; activation, % at 6.8 µM; 1.8% of 370,000 active;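 active = activation above a cutoff set at the mean of all screened compounds plus 3 SD, cut at about 10% in these data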;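 note: 0% = DMSO wells and 100% = sodium butyrate wells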
DAX1 inh-1: inhibitors of human orphan nuclear receptor DAX1 (NR0B1). P51843. HEK293 Gal4-DAX1 luciferase reporter, luminescence. inhibition, % at 6.75 µM. 0.99% of 340,000 active. AID 504766;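 active = inhibition above the mean over all tested compounds plus 3 SD, cut at about 4.2% in these data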;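 note: 0% = DAX1-transfected cells with DMSO and 100% = empty-vector control cells with DMSO; inhibition shows as a rise in luminescence from relieved DAX1 repression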
Target sequence (P51843 207-470 limits assumed): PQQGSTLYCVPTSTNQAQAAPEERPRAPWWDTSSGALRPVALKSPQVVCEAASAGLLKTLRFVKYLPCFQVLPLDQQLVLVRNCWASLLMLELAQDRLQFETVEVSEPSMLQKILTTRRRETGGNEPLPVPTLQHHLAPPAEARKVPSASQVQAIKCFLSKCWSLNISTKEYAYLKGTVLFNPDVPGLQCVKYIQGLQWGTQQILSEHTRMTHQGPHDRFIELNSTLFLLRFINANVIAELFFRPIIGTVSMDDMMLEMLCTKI
PolyA inhibitor: inhibitors of polyadenylation in S. cerevisiae; 0.02% of 300,000 active; AID 1875; S. cerevisiae SKY197-pL101 polyadenylation reporter, beta-gal luminescence; efflux-impaired pdr1/pdr3 knockout yeast; score 100 = 6 SD above DMSO; activity score, % at 12 µM;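 active = lowest replicate activity score at least 50, where 100 means six control SD above control mean; inconclusive = lowest score under 50 but half or more replicates reach 50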;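 note: yeast exposed to compound for 9 h at 30 °C; higher score means more reporter readthrough which indicates perturbed polyadenylation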
hcDAF-12 act: activators of H. contortus DAF-12 nuclear receptor; HEK293 hcDAF-12 lit1-tk-luc reporter, luminescence; 0% DMSO, 100% Δ7-dafachronic acid; activation, % at 6.8 µM; 1.4% of 370,000 active;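 active = activation above the mean of all tested compounds plus 3 SD, cut at about 5.5% in these data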;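 note: 100% = response to 3 µM Δ7-dafachronic acid high control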
ssDAF-12 act: activators of S. stercoralis DAF-12 nuclear receptor; HEK293 ssDAF-12/GRIP1 lit1-tk-luc reporter, luminescence; % of 3 µM dafachronic acid response; activation, % at 6.8 µM; 1% of 370,000 active;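 active = activation above the mean over all tested compounds plus 3 SD, cut at about 0.9% in these data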;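 note: 0% = DMSO-only wells and 100% = 3 µM delta7-dafachronic acid wells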
DAX1 inh-2: DAX1 (NR0B1) inhibition, primary screen; HEK293T StAR-luciferase reporter, SF-1/DAX-1 repression relief; 1.1% of 370,000 active; AID 652010; inhibition, % at 6.8 µM;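 active = inhibition above the mean over all tested compounds plus 3 SD, cut at about 3.6% in these data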;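 note: 0% = DAX-1 cells with DMSO and 100% = cells lacking DAX-1 with DMSO; higher inhibition means more luminescence from relief of DAX-1 repression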
hgDAF12 ag: confirmation of H. glycines DAF-12 agonists. shares compounds with hgDAF-12 ag. HEK293 GAL4-hgDAF12 luciferase reporter, agonist mode; percent of butyrate response. activation, % at 6.8 µM. 80% of 3,300 active. AID 743050;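 active = mean activation over triplicate wells above the hit cutoff derived from the earlier primary screen, cut at about 11% in these data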;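 note: 0% = DMSO low control and 100% = 2 mM sodium butyrate high control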
LXRb DAF12 ctr: activates human LXR-beta, counter-screen for DAF-12 agonists | shares compounds with hgDAF-12 ag | HEK293 Gal4-LXR luciferase reporter, 24 h | activation, % at 6.8 µM | 3,300 tested, under 10 active;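 active = mean activation of the triplicate above a set limit carried over from the primary screen, none filed active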
Target sequence (P55055 whole entry, looked up, the tested form may be a part): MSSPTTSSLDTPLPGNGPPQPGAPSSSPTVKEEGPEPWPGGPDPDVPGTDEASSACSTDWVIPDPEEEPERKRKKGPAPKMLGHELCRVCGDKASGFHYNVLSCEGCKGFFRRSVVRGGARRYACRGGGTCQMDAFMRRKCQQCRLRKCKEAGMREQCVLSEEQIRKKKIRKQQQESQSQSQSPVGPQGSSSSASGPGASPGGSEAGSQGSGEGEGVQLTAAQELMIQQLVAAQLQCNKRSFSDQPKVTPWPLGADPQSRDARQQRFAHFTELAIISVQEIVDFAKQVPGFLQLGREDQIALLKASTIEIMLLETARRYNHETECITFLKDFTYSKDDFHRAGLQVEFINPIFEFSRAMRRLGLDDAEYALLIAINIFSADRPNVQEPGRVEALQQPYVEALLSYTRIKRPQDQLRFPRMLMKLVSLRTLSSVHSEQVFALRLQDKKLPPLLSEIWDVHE
Numbers without * were called inactive; ? = inconclusive; nt = no result shown. In the library only some 4.1% were active in any assay of this set; here they are far more common.

SMILES	hgDAF-12 ag	DAX1 inh-1	PolyA inhibitor	hcDAF-12 act	ssDAF-12 act	DAX1 inh-2	hgDAF12 ag	LXRb DAF12 ctr
C/C(CCc1ccccc1)=N\NC(=O)c1ccccc1	13.9*	1.4	0.6	1.0	0.1	1.9	3.0	0.1
O=[N+]([O-])c1ccc(NCCCc2ccccc2)cc1	4.4	2.3	nt	0.0	-1.0	-2.0	nt	nt
NS(=O)(=O)c1ccc(NC(=O)COC(=O)CC2Sc3ccccc3NC2=O)cc1 (centres undefined)	7.3	1.1	nt	3.0	-0.1	1.5	nt	nt
C/C(CC(=O)Nc1ccc(Cl)cc1C(F)(F)F)=N\NC(=O)c1ccccn1	15.4*	-0.1	15.4	3.7	-0.1	2.3	6.5	0.2
CNc1nc(-c2ccc3c(c2)CCN3C(=O)c2ccccc2F)cs1	23.4*	1.3	4.2	5.0	-0.1	3.9*	18.0*	0.7
O=c1[nH]c2ccc(NCc3ccccc3OCc3ccc(Cl)cc3)cc2[nH]1	-6.2	-2.0	6.4	-5.0	-2.0	-0.8	nt	nt
C[C@H]1[C@@H](N(C)Cc2cccs2)CC[C@@]23CCCN2C(=O)CCC[C@@H]13	7.4	nt	nt	0.5	-1.2	nt	nt	nt
O=C(N/N=C/c1cccc(F)c1)c1ccc(Cl)cc1	17.6*	3.4	13.9	2.5	0.3	3.7*	12.0*	0.4
Nc1cc2nc[nH]c2cc1N	14.8*	0.5	-17.4	6.1*	-0.5	2.6	5.5	0.1
CSCCNC(=O)c1ccc(C(C)(C)C)cc1	16.2*	0.0	14.2	3.7	1.1*	3.2	15.9*	0.8
O/N=C1\CC/C(=N\O)c2nn(-c3ccccc3Cl)nc21	0.6	-0.2	12.9	0.5	-1.7	-0.8	nt	nt
COc1cc(O)cc2cc3c(c(O)c12)C(=O)CC(C)(O)O3 (centres undefined)	15.2*	2.3	nt	1.3	-1.6	-0.1	4.3	0.3
Clc1ccc(C2Nc3cccc4cccc(c34)N2)cc1	0.8	0.1	22.4	4.5	0.2	-0.6	nt	nt
Nc1nn(-c2ccccc2)c(N)c1N=Nc1cccc(F)c1	18.8*	nt	-9.4	6.0*	0.2	0.3	23.7*	1.0
CN1CCC(=NNC(=O)C(=O)Nc2ccccc2F)CC1	24.2*	2.9	5.4	-1.2	-1.7	0.4	2.4	0.1
O=C(NCCc1ccccc1)c1ccc(NC(=O)C2CC2)cc1	13.7*	1.2	nt	1.4	0.3	2.8	7.4	0.2
Oc1cccc(/C=N\Nc2nncc(-c3ccccc3)n2)c1	15.6*	0.8	-11.6	2.6	-0.5	1.4	11.7*	0.5
Cc1ccc(C(=O)/C=C/C(=O)c2ccc(C)cc2)cc1	2.5	-0.3	-20.1	-1.5	-0.9	-1.3	nt	nt
Nc1nc2c(Cl)cc(Cl)cc2s1	0.8	-0.7	10.7	0.8	-1.6	-1.2	nt	nt
Cc1n[nH]c(C)c1S(=O)(=O)NCCc1cccc(F)c1	0.7	nt	nt	0.4	-1.2	-0.4	nt	nt
COc1ccc(-c2ccc(C(=O)C3CC3)cc2)cc1	15.1*	2.1	-9.4	3.4	0.2	1.5	19.6*	0.9
CC(=O)NCCC(=O)Nc1nc2c(ccc3ccccc32)s1	1.4	0.9	9.4	0.7	-0.8	0.0	nt	nt
CCn1c(O)c(/C=C2\C=Nc3ccccc32)sc1=O	14.0*	2.2	-17.5	4.5	-0.4	2.0	21.5*	0.7
O=C(C(=O)N1CCN(S(=O)(=O)c2ccc(F)cc2)CC1)c1cccc(C(F)(F)F)c1	0.3	nt	nt	-1.9	-0.9	-0.7	nt	nt
N#C/C(=C\c1ccc(OCc2cccc(C(=O)O)c2)cc1)C(=O)NCc1ccco1	14.6*	-1.4	8.9	2.4	-0.7	3.8*	18.4*	0.6
SMILES	hgDAF-12 ag	DAX1 inh-1	PolyA inhibitor	hcDAF-12 act	ssDAF-12 act	DAX1 inh-2	hgDAF12 ag	LXRb DAF12 ctr
Clc1ccc2nc3ccccc3cc2c1	3.8	0.3	nt	2.7	-0.5	0.2	nt	nt
Cc1cccc(N=Nc2cnc(N)s2)c1	18.1*	4.4*	0.2	4.1	-0.7	0.6	7.0	0.2
COC(=O)[C@]12C[C@H](CC(=O)NCCc3ccccc3OC)C(=O)N(Cc3ccc(Cl)cc3Cl)C1=C[C@H](COCc1ccccc1)O[C@@H]2C	-0.2	nt	nt	-4.3	-2.2	-2.9	nt	nt
N#Cc1ccc(N2C(=O)[C@@H]3C(C(=O)c4cnccn4)=NN[C@@H]3C2=O)cc1	1.6	nt	24.7	-1.0	-0.8	0.2	nt	nt
COc1cccc(CNC(=O)CCCn2c(=S)[nH]c3cc4c(cc3c2=O)OCO4)c1	-2.5	0.0	-17.0	-1.4	-1.3	-0.2	nt	nt
O/N=C/c1ccc(OCc2ccccc2)c(Cl)c1	15.2*	5.0*	-28.5	3.7	1.4*	2.1	13.1*	0.6
CCC(C)(C)C(=O)N1CCC(C(=O)NC2CCCc3ccccc32)CC1 (centres undefined)	1.3	nt	nt	-2.5	-1.5	0.0	nt	nt
CC(C)Cn1c(/C=C/c2ccccc2)nc2ccccc21	13.9*	-0.4	-4.3	1.2	0.2	2.7	9.0	0.4
COc1ccccc1C(=O)O/N=C(\N)c1ccccc1Cl	17.3*	3.2	16.3	4.4	0.0	2.5	10.7*	0.4
CCOC(=O)c1ccc2nc3c(cc2c1)CCS3	15.6*	0.9	-10.6	1.7	0.2	0.2	11.3*	0.4
CN(C)S(=O)(=O)c1ccc(C(=O)OCCc2ccccc2)cc1	2.9	0.6	2.5	-1.7	-0.9	0.1	nt	nt
Nc1nc(-c2ccc3c(c2)CCCC3)cs1	15.8*	0.8	nt	2.0	-0.1	1.9	11.5*	0.6
CC/C=C\[C@H](O)[C@H](O)C1=C(C)C(=O)[C@]2(O1)C(=O)N[C@@](OC)(C(=O)c1ccccc1)[C@@H]2O	-0.8	nt	nt	1.5	-1.1	-0.7	nt	nt
COc1ccc(-c2noc(C3CCCN(C(=O)N[C@@H]4C[C@H]4c4ccccc4)C3)n2)cc1 (some centres undefined)	8.0	nt	nt	2.1	-0.8	1.8	nt	nt
O=C(Nc1cccc([N+](=O)[O-])c1)c1[nH]ncc1Cl	14.3*	0.5	19.9	4.0	-0.8	0.9	9.3	0.5
COCC1CCN(Cc2nc(-c3cccs3)no2)C1 (centres undefined)	21.5*	nt	-6.0	3.2	0.7	3.5	10.0	0.3
Cc1ccc(-c2nc3ccccc3s2)cc1NC(=S)NC(=O)c1cccc2ccccc12	16.6*	4.4*	-0.9	6.0*	0.4	3.1	12.1*	0.9
O=C(NCC1CCCO1)c1nn2c(C(F)(F)F)cc(-c3cccs3)nc2c1Br (centres undefined)	-2.7	2.0	-13.0	-1.7	-1.2	0.7	nt	nt
Cc1cccc(C)c1NC(=O)CNC(=O)c1cnccn1	0.8	0.8	nt	0.1	-1.2	0.5	nt	nt
